For 40 compounds, growth inhibition results are on record in PubChem BioAssay (NCI).

This is part of a sample that, as a whole, favours compounds with a hit. Of some 79,000 tested, about 15% had one in any assay. Unmarked numbers belong to inactive results. Calls of active or inactive are those of the source. Cut-off read from the data, not from the text of the source: active = growth inhibition above about 70%; inactive = the rest.

The first assay in a line: NCI Yeast Anticancer Drug Screen. Data for the sgs1 mgt1 strain (AID 161).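 Note: 0% = growth of cultures given vehicle only.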 To be noted: S. cerevisiae sgs1 mgt1 strain, at 50.0 µM, hits give high values. In short, it runs like this: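 Compounds are added to genetically altered yeast, and growth is compared with cultures given vehicle alone to give percent inhibition.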
In the case of `Cc1ncc([N+](=O)[O-])n1C(C)C(=O)Nc1ccc(N(CCCl)CCCl)cc1` (stereo not given), the growth inhibition was 3.5%.
Same read-out and setting: the value for `CCC(CC)CNC(=O)C(Cl)Cl` was 18.6%.
Regarding `CC(CCOc1ccc2ccc(=O)oc2c1)C1=CC(=O)C(C)(C)O1` (stereo not given), the growth inhibition is 21.1%.
Still for that read-out and setting: the value for `COc1ccc2c(c1)CCC1C2CCC2(C)C1CCC21CCNP(=O)(N(CCCl)CCCl)O1` (stereo not given) was 72.2% (active); that for `OC(c1ccccc1)C(Cl)(Cl)Cl` (stereo not given) was 13.7%; that for `CC(=N\[O-])/C(C)=N/[O-].CC(=N\[O-])/C(C)=N/[O-].[Cu+2]` was 15%.
As for `O=C1NC(=O)C(=Cc2ccccn2)C(=O)N1`, the growth inhibition is -0.45%.
For the compound `O=C(c1ccccc1)C1NC1c1ccccc1` (stereo not given), the growth inhibition is 1.65%.
On the same count and under the same terms, the value for `C[N+]12C(=O)CC3OCC=C4C[N+]5(C)CCC6(c7ccccc71)C2C3C4CC65O` (stereo not given) was -22%; that for `CN(N=O)C(=O)ON1C(=O)CCC1=O` was 11.3%.
Turning to `NC(=O)Nc1cc(NC(N)=O)cc(N(CCCl)CCCl)c1`, the growth inhibition is -20.1%.
With `c1ccc2c(C3N4CCCN3CC4)c[nH]c2c1` (stereo not given), the growth inhibition was 8.7%.
For `O=C1CCCCC1CN1CCCCC1` (stereo not given), the growth inhibition was -2.45%.
For `Cc1ccc(NC(=O)N(C)N=O)cc1`, the growth inhibition was -4.3%.
As for `O=C(N/N=C/c1cc(Cl)cc(Cl)c1[O-])c1ccccc1O.O=C(N/N=C/c1cc(Cl)cc(Cl)c1[O-])c1ccccc1O.[Ni+2]`, the growth inhibition was -14.8%.
Regarding `CC(Cl)CN(CC(C)Cl)C(=O)Oc1ccc(CC(N)C(=O)O)cc1` (stereo not given), the growth inhibition is 25.4%.
For the compound `N=C(N)n1cc(/C=N/N=C(N)N)cn1`, the growth inhibition was -0.15%.
Turning to `CC1(C)OC2COC(CN=[N+]=[N-])C2O1` (stereo not given), the growth inhibition is 0.9%.
Still for that read-out and setting: the value for `N=C(N)N.[O]=[Cr](=[O])([OH])[OH]` was 37.5%; that for `O=C(O)C(=O)O.[Co].[NH-]CC[NH-].[NH-]CC[NH-]` was 6.65%.
On to `O=[N+]([O-])c1ccc(Cl)c(OCCCOc2ccc(S(=O)(=O)F)cc2)c1`, for which the growth inhibition is 8.05%.
On to `CC1(C)N=C(N)N=C(N)N1c1ccc(OCCCOc2ccc(S(=O)(=O)F)cc2)cc1`, for which the growth inhibition is 89.1% (active).
Same read-out and setting: the value for `O=P1(N2CCCCC2)OCC2(CO1)COP(=O)(N1CCCCC1)OC2` (stereo not given) was 0.1%.
On the same count and under the same terms, the value for `COC(=O)CP(=O)(OC)OC` was 1.8%; that for `Cc1nccc2c1[nH]c1ccccc12` was -15.4%.
As to `O=S(=O)(c1ccccc1)c1ccccc1`, the growth inhibition was 1.6%.
On to `COC(=O)CCSP(=S)(Oc1ccccc1)Oc1ccccc1`, for which the growth inhibition is 12.3%.
Take `NC(CP(=O)(O)O)C(=O)O` (stereo not given): the growth inhibition was -31.1%.
In the case of `CCOC(=O)C(Br)CBr` (stereo not given), the growth inhibition was 4.85%.
For `Clc1ccc(C(Cl)(Cl)Cl)c(Cl)c1`, the growth inhibition was -9.3%.
Regarding `C1CN([PH+](N2CC2)N2CC2)CCO1.C1CN([PH+](N2CC2)N2CC2)CCO1.[Cl][Pt][Cl]`, the growth inhibition was 10%.
Consider `CCOC(=O)c1ccccc1C(=O)OCC`, for which the growth inhibition was -9.6%.
With `ICc1nc2ccccc2[nH]1`, the growth inhibition is 3.65%.
The same measure, in the same setting: the value for `COc1ccc(CC(N)c2nn[nH]n2)cc1` (stereo not given) was -1.1%; that for `ClC1OC(Cl)(Cl)C(Cl)(Cl)OC1(Cl)Cl` (stereo not given) was 35%.
With `Oc1ccc(Cl)cc1Br`, the growth inhibition was -1.1%.
Same read-out and setting: the value for `CC1CC(O)C(=O)C(O[C@@H]2C[C@@H]3CC[C@@H]4[C@H](CC[C@]5(C)C(C6=CC(=O)OC6)CC[C@]45O)[C@@]3(C=O)C[C@H]2O)O1` (stereo not given in full) was -8.1%; that for `NNc1nncn1N` was -23.4%.
As to `COc1ccc2[se]c(C)nc2c1`, the growth inhibition is 5.3%.
On to `NC1=C(c2nc(-c3cc4ccccc4oc3=O)cs2)C(c2ccco2)c2c(c3ccccc3oc2=O)O1` (stereo not given), for which the growth inhibition was -21.4%.

The next assay in a line: NCI Yeast Anticancer Drug Screen. Data for the cln2 rad14 strain (AID 165).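 Note: 0% = growth equal to vehicle treated cultures.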 To be noted: S. cerevisiae cln2 rad14 strain, at 50.0 µM, hits give high values. In short, it runs like this: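 Growth inhibition, relative to vehicle-treated controls, is the read-out. The test organism is a yeast strain with defined genetic alterations, cln2 rad14.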
On to `Cc1ncc([N+](=O)[O-])n1C(C)C(=O)Nc1ccc(N(CCCl)CCCl)cc1` (stereo not given), for which the growth inhibition is -2.3%.
`CCC(CC)CNC(=O)C(Cl)Cl`: the growth inhibition was -18.1%.
The same measure, in the same setting: the value for `CC(CCOc1ccc2ccc(=O)oc2c1)C1=CC(=O)C(C)(C)O1` (stereo not given) was 0.05%.
Take `COc1ccc2c(c1)CCC1C2CCC2(C)C1CCC21CCNP(=O)(N(CCCl)CCCl)O1` (stereo not given): the growth inhibition was 23.3%.
As to `OC(c1ccccc1)C(Cl)(Cl)Cl` (stereo not given), the growth inhibition is -42.1%.
With `CC(=N\[O-])/C(C)=N/[O-].CC(=N\[O-])/C(C)=N/[O-].[Cu+2]`, the growth inhibition is -18.9%.
Consider `O=C1NC(=O)C(=Cc2ccccn2)C(=O)N1`, for which the growth inhibition is 18.6%.
As for `O=C(c1ccccc1)C1NC1c1ccccc1` (stereo not given), the growth inhibition was -16.6%.
With `C[N+]12C(=O)CC3OCC=C4C[N+]5(C)CCC6(c7ccccc71)C2C3C4CC65O` (stereo not given), the growth inhibition was 11.2%.
As to `CN(N=O)C(=O)ON1C(=O)CCC1=O`, the growth inhibition is 12.4%.
`NC(=O)Nc1cc(NC(N)=O)cc(N(CCCl)CCCl)c1`: the growth inhibition was -7.15%.
With `c1ccc2c(C3N4CCCN3CC4)c[nH]c2c1` (stereo not given), the growth inhibition is 9.3%.
As to `O=C1CCCCC1CN1CCCCC1` (stereo not given), the growth inhibition was -3.25%.
Still for that read-out and setting: the value for `Cc1ccc(NC(=O)N(C)N=O)cc1` was -11.3%; that for `O=C(N/N=C/c1cc(Cl)cc(Cl)c1[O-])c1ccccc1O.O=C(N/N=C/c1cc(Cl)cc(Cl)c1[O-])c1ccccc1O.[Ni+2]` was -41.2%; that for `CC(Cl)CN(CC(C)Cl)C(=O)Oc1ccc(CC(N)C(=O)O)cc1` (stereo not given) was -20.6%.
With `N=C(N)n1cc(/C=N/N=C(N)N)cn1`, the growth inhibition is 0.1%.
As to `CC1(C)OC2COC(CN=[N+]=[N-])C2O1` (stereo not given), the growth inhibition was -0.8%.
Regarding `N=C(N)N.[O]=[Cr](=[O])([OH])[OH]`, the growth inhibition was 10.6%.
The same measure, in the same setting: the value for `O=C(O)C(=O)O.[Co].[NH-]CC[NH-].[NH-]CC[NH-]` was -12.8%; that for `O=[N+]([O-])c1ccc(Cl)c(OCCCOc2ccc(S(=O)(=O)F)cc2)c1` was 3.7%; that for `CC1(C)N=C(N)N=C(N)N1c1ccc(OCCCOc2ccc(S(=O)(=O)F)cc2)cc1` was -7.65%.
Still for that read-out and setting: the value for `O=P1(N2CCCCC2)OCC2(CO1)COP(=O)(N1CCCCC1)OC2` (stereo not given) was -7.55%.
On to `COC(=O)CP(=O)(OC)OC`, for which the growth inhibition is -3.15%.
On to `Cc1nccc2c1[nH]c1ccccc12`, for which the growth inhibition is -5.65%.
On the same count and under the same terms, the value for `O=S(=O)(c1ccccc1)c1ccccc1` was -8.05%; that for `COC(=O)CCSP(=S)(Oc1ccccc1)Oc1ccccc1` was 4.25%; that for `NC(CP(=O)(O)O)C(=O)O` (stereo not given) was -55.2%.
The same measure, in the same setting: the value for `CCOC(=O)C(Br)CBr` (stereo not given) was -2.3%; that for `Clc1ccc(C(Cl)(Cl)Cl)c(Cl)c1` was -15.8%; that for `C1CN([PH+](N2CC2)N2CC2)CCO1.C1CN([PH+](N2CC2)N2CC2)CCO1.[Cl][Pt][Cl]` was -8.85%.
With `CCOC(=O)c1ccccc1C(=O)OCC`, the growth inhibition is 6.1%.
On to `ICc1nc2ccccc2[nH]1`, for which the growth inhibition is -1.75%.
As for `COc1ccc(CC(N)c2nn[nH]n2)cc1` (stereo not given), the growth inhibition is -23.1%.
With `ClC1OC(Cl)(Cl)C(Cl)(Cl)OC1(Cl)Cl` (stereo not given), the growth inhibition is -4.25%.
As to `Oc1ccc(Cl)cc1Br`, the growth inhibition is 12%.
On the same count and under the same terms, the value for `CC1CC(O)C(=O)C(O[C@@H]2C[C@@H]3CC[C@@H]4[C@H](CC[C@]5(C)C(C6=CC(=O)OC6)CC[C@]45O)[C@@]3(C=O)C[C@H]2O)O1` (stereo not given in full) was -2.6%; that for `NNc1nncn1N` was 51.3%; that for `COc1ccc2[se]c(C)nc2c1` was -2.6%.
On the same count and under the same terms, the value for `NC1=C(c2nc(-c3cc4ccccc4oc3=O)cs2)C(c2ccco2)c2c(c3ccccc3oc2=O)O1` (stereo not given) was -38.8%.
